Assay [1] in a line: qHTS assay to identify small molecule agonists of the sonic hedgehog signaling (Shh) pathway (AID 1259368).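 Further: NIH/3T3-derived 3T3Gli1-Luc cells carrying a stable Gli1-driven firefly luciferase reporter; series mostly up to about 92 µM; nearly all actives have a fitted effect of over 15% in size.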 Put shortly: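 Steps: seed 3T3 Gli1-Luc cells, incubate 4 hr at 37 C, pin-transfer compounds in DMSO alongside a positive control, incubate 24 hr, add luciferase detection reagent, wait 30 min at room temperature, read luminescence.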
On the technique in general: qHTS replaces the single test concentration by a dilution series.

Assay [2] in a line: qHTS assay to identify small molecule antagonists of the sonic hedgehog signaling (Shh) pathway (AID 1259369). Further: nearly all actives have a fitted effect of over 45% in size. Further: potency means the concentration at half of the fitted maximal effect. Summed up:
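Inhibition of Shh signalling is measured as reduced Gli1-response-element firefly luciferase output in an NIH/3T3-derived stable reporter clone stimulated with conditioned medium for 24hr.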

The target of assay [3] is Estrogen receptor beta (Homo sapiens) (UniProt Q92731). Description: qHTS assay to identify small molecule agonists of the estrogen receptor beta (ER-beta) signaling pathway (AID 1259377; active means well fitted activation curve with a large enough effect in the signal ratio in the repeat runs, not every such curve was filed as active; the % refers to the signal ratio). Summed up:
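Ratiometric beta-lactamase FRET read-out came after 2 h substrate loading at room temperature. It followed 16 h compound treatment at 37C of GripTite HEK293T cells carrying a UAS-bla reporter, plated in 2% charcoal-stripped FBS medium.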

The target is the same in assay [4]. Description: qHTS assay to identify small molecule antagonists of the estrogen receptor beta (ER-beta) signaling pathway (AID 1259378; active means well fitted inhibition curve with a large enough effect in the signal ratio in the repeat runs, not every such curve was filed as active; the % refers to the signal ratio; further: potency means the concentration at half of the fitted maximal effect). Summed up:
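Antagonist mode: compounds added to beta-lactamase reporter HEK293T ER-beta-UAS cells stimulated with E2 (1nM final), 16 hr at 37C. LiveBLAzer B/G FRET substrate, 2 hours room temperature, fluorescence read-out.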

Assay [5] is described as follows: qHTS assay to identify small molecule agonists of the androgen receptor (AR) signaling pathway in the presence of an antagonist - cell viability counter screen (AID 1259379; active means well fitted curve in the direction sought with a large enough effect in the repeat runs; an effect the other way counts as inactive or inconclusive; further: nearly all actives have a fitted effect of over 25% in size; further: potency means the concentration at half of the fitted maximal effect;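 on activity change, negative = cytotoxicity: MDA-kb2 human breast cancer cells carrying an MMTV luciferase reporter; series mostly up to about 92 µM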). Put shortly: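 Fluorescence from CellTiter-Fluor, added after 15 hr and read 1 hr later, gave cell viability. Cells were MDA-kb2 exposed to compounds (15 concentrations) in the presence of 3.0uM nilutamide at 37C, 0% CO2.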

Assay [6] in a line: qHTS assay to identify small molecule agonists of the estrogen receptor beta (ER-beta) signaling pathway - cell viability counter screen (AID 1259380; active means well fitted curve in the direction sought with a large enough effect in the repeat runs; an effect the other way counts as inactive or inconclusive; further: nearly all actives have a fitted effect of over 30% in size; further: potency means the concentration at half of the fitted maximal effect). Put shortly: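 Same-well viability counter screen. Cells: ER-beta-UAS-bla HEK293T, plated 6 hr before compound, in 2% charcoal-stripped FBS. Compound exposure 16 hr, 37C; viability by CellTiter-Glo luminescence after 30 min at room temperature.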

For assay [7], the target named is Androgen receptor (Homo sapiens) (UniProt P10275). Description: qHTS assay to identify small molecule agonists of the androgen receptor (AR) signaling pathway in the presence of an antagonist (AID 1259381). Further: nearly all actives have a fitted effect of over 15% in size. Put shortly: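 Cells are MDA-kb2 (human breast carcinoma, MMTV-luc, AR/GR responsive). Nilutamide is present at 3.0uM final throughout; compounds are added at 15 concentrations and incubated 16hr at 37C before ONE-Glo luminescence detection.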
Androgen receptor (Homo sapiens), sequence (P10275 whole entry, looked up): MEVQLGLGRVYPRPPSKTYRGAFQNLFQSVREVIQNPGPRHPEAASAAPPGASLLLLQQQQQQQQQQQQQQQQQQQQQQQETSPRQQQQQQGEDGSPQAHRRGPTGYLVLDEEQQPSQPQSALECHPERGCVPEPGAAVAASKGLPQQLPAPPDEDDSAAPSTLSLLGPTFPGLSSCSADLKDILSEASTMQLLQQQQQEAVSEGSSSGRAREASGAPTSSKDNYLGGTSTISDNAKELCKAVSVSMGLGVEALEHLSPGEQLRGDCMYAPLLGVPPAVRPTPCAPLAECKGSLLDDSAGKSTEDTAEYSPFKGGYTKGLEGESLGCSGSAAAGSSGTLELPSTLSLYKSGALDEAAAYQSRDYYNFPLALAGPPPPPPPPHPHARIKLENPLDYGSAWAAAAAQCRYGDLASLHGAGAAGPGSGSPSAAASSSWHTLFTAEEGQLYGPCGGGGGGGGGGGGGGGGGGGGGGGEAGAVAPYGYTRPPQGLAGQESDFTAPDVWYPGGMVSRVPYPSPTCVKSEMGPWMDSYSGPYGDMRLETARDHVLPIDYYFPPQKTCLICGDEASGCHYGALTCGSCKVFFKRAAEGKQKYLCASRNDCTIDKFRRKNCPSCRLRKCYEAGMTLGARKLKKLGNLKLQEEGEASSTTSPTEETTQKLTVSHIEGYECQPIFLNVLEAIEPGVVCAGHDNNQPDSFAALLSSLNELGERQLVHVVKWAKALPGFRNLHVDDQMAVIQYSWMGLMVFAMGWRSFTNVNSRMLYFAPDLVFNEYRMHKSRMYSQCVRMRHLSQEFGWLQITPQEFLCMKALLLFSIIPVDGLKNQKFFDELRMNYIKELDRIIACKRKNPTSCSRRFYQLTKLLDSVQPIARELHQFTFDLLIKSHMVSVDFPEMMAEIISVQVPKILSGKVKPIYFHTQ

Assay [8] is described as follows: qHTS assay to identify small molecule antagonists of the estrogen receptor beta (ER-beta) signaling pathway - cell viability counter screen (AID 1259382; active means well fitted curve in the direction sought with a large enough effect in the repeat runs; an effect the other way counts as inactive or inconclusive;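 further: HEK293T cells carrying ER-beta-UAS-bla reporter stimulated with estradiol; series mostly up to about 92 µM; nearly all actives have a fitted effect of over 55% in size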). Put shortly:
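Following a 6 hr plating period, HEK293T cells carrying a UAS-driven beta-lactamase reporter under ER-beta control received compounds and 1nM E2 (final). After 16 hr at 37C and 2 hr substrate loading, CellTiter-Glo luminescence indicated viability.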

Assay [9] addresses Estrogen receptor (Homo sapiens) (UniProt P03372). Description: qHTS assay to identify small molecule agonists of the estrogen receptor alpha (ER-alpha) signaling pathway in the presence of an antagonist (AID 1259383). Further: top concentration of the series differs between compounds; nearly all actives have a fitted effect of over 15% in size. Put shortly: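 Cells are hormone-deprived for 5 days (charcoal-stripped FBS, no phenol red), plated for 24hr, spiked with 10.0nM ICI-182,780, then dosed at 15 concentrations. After 22hr at 37C, ONE-Glo luminescence reports ERE-luciferase activity.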

Assay [10] can be described thus: qHTS assay to identify small molecule agonists or antagonists of the thyroid stimulating hormone receptor (TSHR) signaling pathway - wild type cell line counter screen (AID 1259384). Put shortly: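 Counter screen in untransfected Hek293: compounds (15-point titration, triplicate) plus phosphodiesterase inhibitor Ro20-1724 added after 18 h plating; 30 min RT. Intracellular cAMP via competitive d2/cryptate immunoassay, 1 h incubation.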

A number with no mark means an inactive call. Inconclusive results are not listed. Calls of active or inactive are those of the source. Unless noted, the call rests on the fitted dose curve.
On the % scale 0 is the no-effect control and ±100 the full control effect.

Estrogen receptor (Homo sapiens), sequence (P03372 whole entry, looked up): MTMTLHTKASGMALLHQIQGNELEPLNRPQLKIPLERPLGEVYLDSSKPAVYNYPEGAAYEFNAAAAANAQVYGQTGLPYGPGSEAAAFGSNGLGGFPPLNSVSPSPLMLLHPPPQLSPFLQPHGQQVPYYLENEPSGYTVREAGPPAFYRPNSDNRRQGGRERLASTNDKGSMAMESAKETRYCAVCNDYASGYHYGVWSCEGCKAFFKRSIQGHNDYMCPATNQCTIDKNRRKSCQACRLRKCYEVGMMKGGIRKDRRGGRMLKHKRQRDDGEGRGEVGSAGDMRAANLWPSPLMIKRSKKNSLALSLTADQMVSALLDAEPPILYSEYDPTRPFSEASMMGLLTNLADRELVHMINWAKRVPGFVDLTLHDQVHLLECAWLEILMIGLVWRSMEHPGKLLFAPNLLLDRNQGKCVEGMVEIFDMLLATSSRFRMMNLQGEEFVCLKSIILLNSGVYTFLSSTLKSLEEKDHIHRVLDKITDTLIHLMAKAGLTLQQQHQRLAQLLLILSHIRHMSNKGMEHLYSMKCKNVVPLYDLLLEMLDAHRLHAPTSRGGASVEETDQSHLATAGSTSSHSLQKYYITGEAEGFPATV
Estrogen receptor beta (Homo sapiens), sequence (Q92731 whole entry, looked up): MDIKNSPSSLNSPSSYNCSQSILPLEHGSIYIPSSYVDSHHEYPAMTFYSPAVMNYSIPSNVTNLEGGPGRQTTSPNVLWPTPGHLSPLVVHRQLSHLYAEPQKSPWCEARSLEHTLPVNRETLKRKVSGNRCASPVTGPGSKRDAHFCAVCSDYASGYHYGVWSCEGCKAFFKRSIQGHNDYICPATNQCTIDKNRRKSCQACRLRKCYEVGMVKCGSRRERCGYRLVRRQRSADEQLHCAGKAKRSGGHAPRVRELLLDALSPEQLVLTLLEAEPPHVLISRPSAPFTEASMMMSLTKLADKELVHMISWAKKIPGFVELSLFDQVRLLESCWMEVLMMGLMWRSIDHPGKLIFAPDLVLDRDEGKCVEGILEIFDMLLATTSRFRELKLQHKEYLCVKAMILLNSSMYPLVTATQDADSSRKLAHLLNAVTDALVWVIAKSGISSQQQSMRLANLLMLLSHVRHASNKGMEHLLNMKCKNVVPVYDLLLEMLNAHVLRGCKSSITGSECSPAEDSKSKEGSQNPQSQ

Turning to `O=C(CBr)Nc1ccc(Cl)cc1C(=O)c1ccccc1F`, the Potency entry in [1], in assay [2], in assay [3], in [4], in [5] and in [6] was “inactive” each time. The Potency result in [7], in [8] and in [9] was “inactive” each time.
As for `CCCN(CC1CC1)c1c([N+](=O)[O-])cc(C(F)(F)F)cc1[N+](=O)[O-]`, the Potency entry in assay [1], in assay [2], in [3], in [4], in assay [5] and in assay [6] was “inactive” each time. Moreover, the Potency result in assay [8] and in assay [9] was “inactive” in each case. In addition, in [10], the compound was called inactive.
On to `NC(=O)CI`, for which the Potency entry in assay [1], in assay [2], in [3], in [4], in assay [5] and in assay [6] was “inactive” in each case. The Potency result in assay [8] and in [9] was “inactive” each time. Further, the call in [10] was inactive.
`CO/C=C(/C(=O)OC)c1ccccc1COc1cccc(C(F)(F)F)n1`: the Potency result in assay [1], in assay [3], in assay [8] and in [9] was “inactive” in each case. Moreover, the Potency is 0.544 µM (active) in [2], 3.85 µM (active) in assay [4], 5.44 µM (active) in assay [5] and 4.85 µM (active) in assay [6].
With `c1ccc(C2CC2)c(OCC2=NCCN2)c1`, the Potency entry in [1], in [2], in assay [3], in assay [4], in assay [5] and in [6] was “inactive” in each case. Also, the Potency entry in [7], in assay [8] and in [9] was “inactive” in each case.
On to `CCOP(=S)(Oc1ccc([N+](=O)[O-])cc1)c1ccccc1` (configuration not stated), for which the Potency result in [1], in assay [2], in assay [3], in [4], in assay [5] and in assay [6] was “inactive” each time. In addition, the Potency entry in assay [8] and in assay [9] was “inactive” each time.
Regarding `COc1cc(CC(C)N)cc2c1OCO2` (configuration not stated), the Potency entry in assay [1], in [2], in assay [3], in [4], in assay [5] and in [6] was “inactive” throughout. In addition, the Potency entry in assay [8] and in assay [9] was “inactive” each time. Further, the compound was classed as inactive in assay [10].
For the compound `COc1cc(Cl)c(OC)cc1Cl`, the Potency result in assay [1], in [2], in assay [3], in assay [4], in [5] and in assay [6] was “inactive” in each case. For the same compound, the Potency entry in assay [8] and in assay [9] was “inactive” each time.
Take `O=C1CN=C(c2ccccc2)c2cc(Cl)ccc2N1CC1CC1`: the Potency entry in assay [1], in assay [3], in assay [5], in [6] and in assay [8] was “inactive” in each case. For the same compound, the Potency in [2] was 51 µM (active); in [4], 28.7 µM (active).
Take `c1ccoc1`: the Potency result in assay [1], in assay [2], in assay [3], in assay [4], in assay [5] and in assay [6] was “inactive” in each case. Moreover, the Potency result in [8] and in [9] was “inactive” in each case. In addition, the compound was called inactive in assay [10].
Regarding `O=C(O)C(F)(F)C(F)(F)C(F)(F)C(F)(F)C(F)(F)C(F)(F)C(F)(F)C(F)(F)C(F)(F)C(F)(F)F`, the Potency entry in assay [1], in assay [2], in assay [3], in [4], in [5] and in assay [8] was “inactive” in each case.
As for `CCCN(CCCl)c1c([N+](=O)[O-])cc(C(F)(F)F)cc1[N+](=O)[O-]`, the Potency result in [1], in assay [2], in [3], in assay [4], in assay [5] and in assay [6] was “inactive” in each case. Moreover, the Potency result in [8] and in assay [9] was “inactive” in each case. In [10], the compound was called inactive.
With `O=[N+]([O-])C(Br)(CO)CO`, the Potency result in assay [1], in assay [3], in assay [4], in [5], in [7] and in assay [8] was “inactive” each time. Further, the Potency entry in assay [9] is “inactive”. Further, in [2], the Potency is 34.4 µM (active). Further, the compound was classed as inactive in assay [10].
For the compound `O=C1c2ccccc2C(=O)C1C(=O)C(c1ccccc1)c1ccccc1`, the Potency entry in assay [1], in assay [2], in assay [3], in [5], in assay [6] and in [8] was “inactive” throughout. The Potency in assay [4] was 23.7 µM (active). Besides, the compound was called inactive in assay [10].
For `CCOc1ccc(C(C)(C)COCc2cccc(Oc3ccccc3)c2)cc1`, the Potency result in assay [1], in assay [2], in [3], in [4], in assay [5] and in [8] was “inactive” throughout. The Potency result in [9] was “inactive”. For the same compound, the call in [10] was inactive.
Regarding `OC(c1ccc(Cl)cc1)(c1ccc(Cl)cc1)c1cccnc1`, the Potency entry in [1], in assay [3], in assay [6], in [7], in assay [8] and in [9] was “inactive” each time. Further, the Potency in assay [2] is 30.6 µM (active); in [4] it was 38.6 µM (active).
As for `COC(N)=O`, the Potency result in assay [1], in assay [2], in assay [3], in assay [4], in [5] and in [8] was “inactive” throughout. In addition, in [9], the Potency result is “inactive”.
As for `Nc1ccc([N+](=O)[O-])cc1[N+](=O)[O-]`, the Potency entry in assay [1], in assay [2], in assay [3], in assay [4], in assay [6] and in [7] was “inactive” throughout. Moreover, the Potency result in assay [8] and in assay [9] was “inactive” in each case. Moreover, in assay [10], the call was inactive.
Regarding `CCOP(O)OCC`, the Potency result in assay [1], in assay [2], in [3], in assay [4], in [6] and in [8] was “inactive” throughout.
For `O=C(O)CC(Cl)C(=O)O` (configuration not stated), the Potency entry in assay [1], in assay [2], in [3], in assay [4], in assay [5] and in assay [6] was “inactive” each time. The Potency entry in assay [8] was “inactive”. Further, the outcome in assay [10] was inactive.
Turning to `Oc1ccc(Cl)c(Cl)c1Cl`, the Potency result in [1], in assay [2], in assay [3], in assay [4], in assay [5] and in assay [8] was “inactive” throughout. In addition, in assay [10], the call was inactive.
Take `CO[C@@H]1[C@H](OC(=O)NC(=O)CCl)CC[C@]2(CO2)[C@H]1[C@@]1(C)O[C@@H]1CC=C(C)C`: the activity change in assay [1] is -3.77% [at 18.9 µM, active compounds read high]. Also, the activity change, negative = inhibition in assay [2] is -6.49% [at 19 µM]. Besides, the activation in assay [3] was -2.62% [at 19 µM]; in assay [7], -3.01% [at 19 µM]; in [9] it was -0.438% [at 19 µM]. Further, the activity, negative = inhibition in assay [4] was -21.4% [at 19 µM]. The activity change, negative = cytotoxicity in assay [5] is -2.66% [at 19 µM]; in [8] it was -10.8% [at 19 µM].
As to `CCC(Cl)CCl` (configuration not stated), the Potency entry in assay [1], in assay [2], in [3], in assay [4], in [6] and in [8] was “inactive” throughout. Moreover, the Potency entry in [9] is “inactive”.
For `Clc1cc(C(Cl)(Cl)Cl)cnc1Cl`, the Potency result in [1], in assay [2], in [3], in assay [4], in [6] and in assay [8] was “inactive” each time. In addition, the Potency entry in [9] is “inactive”. The Potency in assay [5] was 24.3 µM (active). The outcome in assay [10] was inactive.
For the compound `CC(=O)C(C)(C)C`, the Potency result in assay [1], in [2], in [3], in assay [4], in assay [5] and in assay [6] was “inactive” throughout. Moreover, the Potency entry in assay [8] and in [9] was “inactive” each time. Further, in assay [10], the result was inactive.
Take `Cl/C=C\C[N+]12CN3CN(CN(C3)C1)C2`: the Potency result in assay [1], in assay [2], in assay [3], in [4], in assay [6] and in assay [7] was “inactive” throughout. The Potency result in [8] and in [9] was “inactive” each time. In addition, the result in assay [10] was inactive.

These data come from PubChem BioAssay (Tox21).
